Assay results: PubChem BioAssay
Activity calls are given as the source filed them. Rule as the data show it, unless noted: active = nuclear beta-catenin stimulation mostly above about 4.2% (no sharp cut-off); inactive = mostly below about 10%.

What was measured:
[1] = stimulators of nuclear beta-catenin in C2C12, primary screen, imaging, WNT3A-conditioned medium, mouse C2C12, NPC library (AID 1117326); details: stronger effect = higher value; also: reference of the scale not given here
[2] = stimulators of insulin release from INS-1E, primary screen, cell-based, 5 mM glucose, NPC library (AID 1117329;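 active = compound raises insulin release from rat beta cells at 5 mM glucose, no numeric limit stated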; also: reference of the scale not given here); details: rat INS-1E insulin secretion, at 10 µM, stronger effect = higher value
[3] = growth inhibition of GSK3B-pretreated HCT116 cells – cell-based, CellTiter-Glo, 0.2 to 20 µM (AID 1117336;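 active = compounds lowering colon cancer cell viability after pretreatment blocking the GSK3B kinase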); details: HCT116 viability after GSK3B inhibitor, at 20 µM, stronger effect = higher value
[4] = inhibition of endothelial tube formation, primary screen, imaging, VEGF stimulated, CD31 staining, tube area, NPC library (AID 1117340;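 active = compound that reduces growth-factor-driven endothelial tube area in a mixed cell culture, no cutoff stated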); details: VEGF-stimulated ADSC/ECFC co-culture, at 10 µM, stronger effect = higher value
[5] = glucagon-like peptide 1 release enhancers, primary assay, NCI-H716 cell line, NPC library (AID 1117341;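 active = compound raises GLP1 secretion from the human gut endocrine cells, with no numeric limit stated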; also: reference of the scale not given here); details: NCI-H716 cells, at 10 µM, stronger effect = higher value
[6] = HCT116 colon cancer cell growth inhibition, primary screen, CellTiter-Glo luminescence, NPC library (AID 1117342;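 active = compounds that lower survival of HCT116 colon cancer cells in the luminescence readout, no numeric limit stated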); details: at 20 µM (top of the series)
[7] = CellTiter-Glo luminescent readout of SW480 viability loss, NPC library primary (AID 1117343;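 active = compounds that lower viability of the colon cancer cells in the luminescence readout, with no numeric limit stated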); details: CellTiter-Glo luminescence; at 20 µM (top of the series)
[8] = decreased DLD-1 cellular survival, CellTiter-Glo luminescent readout, NPC compound collection, primary HTS (AID 1117346;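 active = compounds that lower survival of DLD-1 colon cancer cells in the luminescence readout, no cutoff given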); details: DLD-1 viability, CellTiter-Glo luminescence; at 20 µM (top of the series)

Row | Compound | nuclear beta-catenin stimulation ([1]; at 10 µM) | nuclear beta-catenin stimulation ([1]; stimulation, at 2 µM) [%] | insulin secretion stimulation [2] | viability decrease [3] | tube area decrease [4] | GLP1 secretion stimulation [5] | inhibition of viability [6] | viability decrease (inhibition) [7] | viability decrease (inhibition) [8]
1 | O=C(Oc1ccccc1)c1ccccc1O | -0.5% (inactive) | -1 | -1.5% (inactive) | -4.35% (inactive) | 14.3% (inactive) | -1.2% (inactive) | 9.1% (inactive) | 84.4% (active) | 12.1% (inactive)
2 | CCCC(O)C(CC)CO (stereo unspecified) | -0.6% (inactive) | 1.4 | -1.8% (inactive) | -18.3% (inactive) | 16.6% (inactive) | -0.4% (inactive) | 3.33% (inactive) | 2.8% (inactive) | 2.4% (inactive)
3 | Nc1nnnn1-c1ccccc1 | -0.2% (inactive) | 0.5 | -1.6% (inactive) | -7.65% (inactive) | -14.5% (inactive) | 2.4% (inactive) | 5.4% (inactive) | 56.4% (active) | -1.05% (inactive)
4 | COC(=O)c1ccccc1C(=O)c1ccc(OCCN2CCCCC2)cc1 | 0.4% (inactive) | 0.7 | 0.95% (inactive) | 26.9% (inactive) | -5.8% (inactive) | 3.5% (inactive) | 39.7% (inactive) | 15.8% (inactive) | 39.7% (inactive)
5 | CCCOc1ccc2c(c1)CC[C@@H]1[C@@H]2CC[C@]2(C)C(OC)CC[C@@H]12 (stereo partly specified) | 0.5% (inactive) | 0 | -0.1% (inactive) | 69.6% (active) | -3.1% (inactive) | -0.8% (inactive) | 56% (active) | 103% (active) | 40.8% (inactive)
6 | Oc1ccc(C(O)CNCCCCCCNCC(O)c2ccc(O)c(O)c2)cc1O (stereo unspecified) | -0.7% (inactive) | -2.3 | 1.65% (inactive) | 76.1% (active) | -0.1% (inactive) | 4.5% (inactive) | 43% (inactive) | 42.9% (inactive) | 40.4% (inactive)
7 | Cc1cc(O)c(C(C)C)cc1Cl | -0.5% (inactive) | 1.2 | -0.9% (inactive) | 36.1% (inactive) | -10.5% (inactive) | 29.3% (active) | -9.5% (inactive) | 22% (inactive) | 19.5% (inactive)
8 | Cc1ccc2c(Br)cc(Br)c(O)c2n1 | 43% (active) | 5.5 | 2.4% (inactive) | 91% (active) | 106% (active) | -1.3% (inactive) | 79.2% (active) | 90.3% (active) | 93.3% (active)
9 | C[C@@H]1C[C@H]2[C@@H]3CCC4=CC(=O)C=C[C@]4(C)[C@@]3(F)[C@@H](O)C[C@]2(C)[C@@]1(O)C(=O)COC(=O)c1ccncc1 | 2.8% (inactive) | 2.8 | -1% (inactive) | -41.3% (inactive) | -2.4% (inactive) | -1.9% (inactive) | -4.43% (inactive) | 5.8% (inactive) | -18.6% (inactive)
10 | O=C(O)Cc1cccc(-c2cc(CCCCCCc3ccc(O[C@H]4O[C@H](CO)[C@@H](O)[C@H](O)[C@@H]4O)c(-c4cccc(CC(=O)O)c4)c3)ccc2O[C@H]2O[C@H](CO)[C@@H](O)[C@H](O)[C@@H]2O)c1 | 0.7% (inactive) | 1.4 | 2.3% (inactive) | -12.7% (inactive) | -29% (inactive) | 9.5% (inactive) | -26.6% (inactive) | -24.6% (inactive) | -14.9% (inactive)
11 | CCN(CC)S(=O)(=O)c1ccc(C(=O)O)cc1 | 1.6% (inactive) | 0.7 | -2.1% (inactive) | -8.6% (inactive) | 8.6% (inactive) | -3.2% (inactive) | -14.7% (inactive) | 40% (inactive) | 7.45% (inactive)
12 | C[N+]1(CC2COC(c3ccccc3)(C3CCCCC3)O2)CCCCC1 (stereo unspecified) | -2.3% (inactive) | -1.4 | 5% (inactive) | -13.4% (inactive) | 10.1% (inactive) | -2.3% (inactive) | 28.7% (inactive) | 7.6% (inactive) | 3.2% (inactive)
13 | CC(C)=CCNc1ncnc2c1ncn2[C@@H]1O[C@H](CO)[C@@H](O)[C@H]1O | 4.6% (inactive) | 1.9 | 1.8% (inactive) | 109% (active) | 106% (active) | 0.8% (inactive) | 111% (active) | 110% (active) | 101% (active)
14 | C#Cc1ccc(-c2ccccc2F)cc1 | -1.3% (inactive) | -2.1 | 0.3% (inactive) | -3.5% (inactive) | 7.2% (inactive) | -0.7% (inactive) | 0.6% (inactive) | -12.8% (inactive) | 18.8% (inactive)
